p53null 32C tox: qHTS Screen for Compounds that Selectively Target Cancer Cells with p53 Mutations: Cytotoxicity of p53 Null Cells at the Permissive Temperature; AID 903, 2007; 0.62% of 55,000 active; H1299-neo p53 null cells, ATP luminescence, 24 h, 32C; Potency, µM (highest dose often 46.1 µM), usual class: cytotoxic; note: nearly all actives have a fitted effect of over 55% in size
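H1299-neo (p53 null) cells, 600/well, treated 24 h at 32C with compound up to 46 uM; ATPlite luminescence viability, normalized to DMSO and 100 uM tamoxifen; AC50 by Hill fit.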
PMP22 txn: Cell-based coincidence reporter assay to measure PMP22 gene transcription in S16 Pmp22-F2sN cells - Primary screen. S16 Pmp22-F2sN Schwann cells, FLuc/NLuc coincidence luminescence, 24 h. Potency, µM (titrated, usually from 57.5 µM), most hits filed as inhibitors. 2% of 43,000 active; active = clear falling dose curves in both reporters; inconclusive = both reporters move, but less clearly or upward; inactive = either reporter flat; the % is the NLuc reporter signal
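S16(c9) Schwann cells with FLuc/NLuc coincidence reporter in the Pmp22 3' UTR; compounds pin-transferred, 24 h at 37C. Dual-luciferase read: FLuc first, then NLuc after Stop&Glo, each 10 min at room temperature.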
p53null 39C tox: qHTS Screen for Compounds that Selectively Target Cancer Cells with p53 Mutations: Cytotoxicity of p53 Null Cells at the Nonpermissive Temperature. H1299 p53-null (neo) cells, 39C, ATPlite viability, 24 h. Potency, µM (top dose mostly 46.1 µM), hits mostly cytotoxic. 0.97% of 55,000 active. AID 904, 2007; note: nearly all actives have a fitted effect of over 50% in size
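H1299 lung cancer cells, p53-null (H1299-neo) or expressing p53 A138V (H1299-p53A138V), were plated overnight at 37C, then exposed to compounds at up to 46 uM for 24 hr at 39C. Viability was read by ATP-based luminescence.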
S16 F2sN tox: Cell viability qHTS assay in S16 Pmp22-F2sN cells; Potency, µM (highest dose often 57.5 µM), most hits filed as cytotoxic; AID 1508642, 2021; S16 Pmp22-F2sN Schwann cells viability, CellTiter-Glo, 24 h; 0.48% of 43,000 active; note: nearly all actives have a fitted effect of over 65% in size
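S16 Pmp22-F2sN Schwann cells (500-1,000/well) in phenol-red-free DMEM with 10% FBS received 23 nL compound by pin tool for 24 h at 37 °C. Viability was then read as CellTiter-Glo luminescence after 15 min at room temperature.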
pS6 MEF inh: Acumen qHTS Assay for Inhibitors of the mTORC1 Signaling Pathway in MEF (Tsc2-/-, p53-/-) Cells: Sytravon; Potency, µM (series often up to 38.3 µM), hits mostly inhibitors; AID 493208, 2011; 0.78% of 44,000 active; Tsc2-/- p53-/- MEF, phospho-rpS6 immunofluorescence/PI, 24 h; note: nearly all actives have a fitted effect of over 50% in size
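Cell-based qHTS: Tsc2-/- p53-/- MEF, 24 h cpd, 37 °C; fix/perm, anti-phospho-S6 Alexa-488 + PI; Acumen 488 nm scan; pS6/PI ratio, % positive cells; rapamycin 7.5 nM = inhibition ref; PI count = viability.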
OvCa metastasis: Primary qHTS assay for Inhibitors of ovarian cancer metastasis using an organotypic tumor microenvironment (TME) model. SKOV3ip1-GFP adhesion/invasion on 3D omental model, fluorescence. Potency, µM (doses to about 45.8 µM), hits mostly inhibitors. 0.1% of 46,000 active. AID 1963576, 2024; note: nearly all actives have a fitted effect of over 65% in size
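Primary human omental fibroblast/mesothelial 3D culture pre-formed 48 h. SKOV3ip1-GFP cells added with compounds (0.36-46 umol/L), incubated 2 h RT/16 h 37 C, fixed; GFP cells quantified at 488/509 nm.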
NLuc saturating: Biochemical NLuc saturation counterscreen for small molecule modulators of PMP22 gene expression - Nano-Glo assay | 4% of 690 active | Secreted NLuc enzyme (filtered S16 cell medium), Nano-Glo luminescence | AID 1508638, 2021 | Potency, µM (highest dose often 57.5 µM), most hits filed as inhibitors | shares compounds with PMP22 txn
NLuc Km ctr: Biochemical coelenterazine-based NLuc counterscreen for small molecule modulators of PMP22 gene expression - Km assay | secreted NLuc enzyme, coelenterazine luminescence, Km conditions | shares compounds with PMP22 txn | 5% of 690 active | AID 1508639, 2021 | Potency, µM (titrated, usually from 57.5 µM), actives largely listed as inhibitors
FLuc counter: Biochemical FLuc counterscreen for small molecule modulators of PMP22 gene expression; shares compounds with PMP22 txn; Potency, µM (top dose mostly 57.5 µM), actives largely listed as inhibitors; 690 tested, under 10 active; purified P. pyralis FLuc, luminescence, 10 min
Target sequence (P08659 whole entry, looked up): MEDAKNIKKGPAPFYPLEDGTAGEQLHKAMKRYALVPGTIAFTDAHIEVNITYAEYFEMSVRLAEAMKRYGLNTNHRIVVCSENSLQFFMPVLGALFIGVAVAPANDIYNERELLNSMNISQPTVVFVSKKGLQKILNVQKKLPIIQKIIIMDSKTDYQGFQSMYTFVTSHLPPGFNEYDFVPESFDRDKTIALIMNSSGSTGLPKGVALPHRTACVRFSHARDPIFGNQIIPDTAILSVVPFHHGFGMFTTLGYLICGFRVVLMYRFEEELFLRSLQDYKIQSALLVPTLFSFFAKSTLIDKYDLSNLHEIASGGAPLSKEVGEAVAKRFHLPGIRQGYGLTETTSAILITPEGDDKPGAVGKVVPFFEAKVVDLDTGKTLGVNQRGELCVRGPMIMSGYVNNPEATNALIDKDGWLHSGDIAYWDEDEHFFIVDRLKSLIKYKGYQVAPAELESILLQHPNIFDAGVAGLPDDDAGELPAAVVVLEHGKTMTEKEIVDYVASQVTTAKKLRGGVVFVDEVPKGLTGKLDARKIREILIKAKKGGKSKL
S16 F2sN tox cnf: Cell viability qHTS assay in S16 Pmp22-F2sN cells - Confirmatory screen; shares compounds with PMP22 txn; S16 Schwann cells viability, CellTiter-Glo ATP luminescence, 24 h; Potency, µM (highest dose often 57.5 µM), usual class: cytotoxic; 7% of 690 active
PMP22 txn cnf: Cell-based coincidence reporter assay to measure PMP22 gene transcription in S16 Pmp22-F2sN cells - Confirmatory screen; shares compounds with PMP22 txn; 22% of 690 active; S16 Schwann cells Pmp22-F2sN, dual luciferase, 24 h; Potency, µM (titrated, usually from 57.5 µM), most hits filed as inhibitors; AID 1508646, 2021; active = clear falling dose curves in both reporters; inconclusive = both reporters move, but less clearly or upward; inactive = either reporter flat; the % is the FLuc reporter signal
PMP22 prot conf: Cell-based HiBiT reporter assay to measure PMP22 protein expression in S16 Pmp22-HiBiT cells - Confirmatory screen; shares compounds with PMP22 txn; S16 Schwann cells Pmp22-HiBiT, luminescence, 48 h; Potency, µM (titrated, usually from 27.9 µM), hits mostly inhibitors; 95 tested, under 10 active
Target sequence (P25094 whole entry, looked up): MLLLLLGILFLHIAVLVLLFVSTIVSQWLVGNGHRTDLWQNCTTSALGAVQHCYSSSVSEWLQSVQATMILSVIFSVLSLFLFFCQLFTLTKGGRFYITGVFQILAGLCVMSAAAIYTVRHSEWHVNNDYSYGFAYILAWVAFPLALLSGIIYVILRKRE
Of the large screens only hits and unclear results are named; the others gave an inactive call (follow-up assays come after a bar, where shown). Rows were chosen to be rich in hits. Some 3% of all compounds tested hit in one or more screens of this group. Unless noted, calls come from the whole dose curve; as a rule, active = well fitted curve in the direction sought with a large enough effect; inconclusive = small, poorly fitted or top-dose-only effect, or another doubt; inactive = no such curve, though single readings can be large; an effect the other way counts as inactive or inconclusive.

Cc1cccc(N2CCN(S(=O)(=O)c3ccc4c(c3)CCCN4C(=O)C3CCC3)CC2)c1C	PMP22 txn 16µM | NLuc saturating inactive | NLuc Km ctr inactive | FLuc counter inactive | S16 F2sN tox cnf inactive | PMP22 txn cnf inconclusive
CCOC(=O)c1c(C)c(-c2ccccc2)n(CC(=O)Nc2cc(C)ccc2OC)c1C	PMP22 txn 9.5µM | NLuc saturating inactive | NLuc Km ctr inactive | FLuc counter inactive | S16 F2sN tox cnf inactive | PMP22 txn cnf inconclusive
CCOc1ccc(C(=O)Nc2ccc3nc(SCc4ccccc4)sc3c2)cc1	PMP22 txn 8.9µM | NLuc saturating inactive | NLuc Km ctr inactive | FLuc counter inactive | S16 F2sN tox cnf inconclusive | PMP22 txn cnf 18µM
NS(=O)(=O)c1ccc(NC2=CC(=O)c3ccccc3C2=O)cc1	none (no result: p53null 32C tox, PMP22 txn, p53null 39C tox, S16 F2sN tox, pS6 MEF inh)
CCn1ccc2c(OCC(=O)Nc3ccccc3C(F)(F)F)cccc2c1=O	PMP22 txn 19µM, S16 F2sN tox inconclusive | NLuc saturating inconclusive | NLuc Km ctr inconclusive | FLuc counter inactive | S16 F2sN tox cnf inactive | PMP22 txn cnf inconclusive
Cc1cccc(C(=O)Nc2cccc(C(=O)OCc3cc(=O)n4nc(C(C)C)sc4n3)c2)c1	PMP22 txn 13µM | NLuc saturating inactive | NLuc Km ctr inactive | FLuc counter inconclusive | S16 F2sN tox cnf inactive | PMP22 txn cnf inactive
C=C[C@@H]1CN2CCC1C[C@@H]2C(O)c1ccnc2ccc(OC)cc12 (stereo partly specified)	none (no result: p53null 32C tox, PMP22 txn, p53null 39C tox, S16 F2sN tox, pS6 MEF inh)
CCC[C@H]1C[C@H](C(=O)N[C@@H]([C@@H]2O[C@@H](SC)[C@@H](O)[C@@H](O)[C@@H]2O)[C@H](C)Cl)N(C)C1	none (no result: p53null 32C tox, PMP22 txn, p53null 39C tox, S16 F2sN tox, pS6 MEF inh)
CCOC(=O)c1sc2ccccc2c1S(=O)(=O)N1CCN(c2cccc(OC)c2)CC1	PMP22 txn 6.3µM, S16 F2sN tox inconclusive, pS6 MEF inh inconclusive, OvCa metastasis inconclusive | NLuc saturating inactive | NLuc Km ctr inactive | FLuc counter inactive | S16 F2sN tox cnf inactive | PMP22 txn cnf inactive
CC(=O)c1c(C)oc2c(Cl)cc(NS(=O)(=O)c3ccc(Cl)cc3)cc12	PMP22 txn inconclusive
O=C(Cn1cc(C(=O)C2CCCCC2)c2ccccc21)Nc1ccccc1Cl	PMP22 txn 9.5µM | NLuc saturating inactive | NLuc Km ctr inactive | FLuc counter inactive | S16 F2sN tox cnf inactive | PMP22 txn cnf inconclusive
CCC(C)NC(=O)C1CCN(C(=O)c2cc3sccc3n2Cc2ccc(Cl)cc2)CC1 (stereo unspecified)	PMP22 txn 8.9µM, S16 F2sN tox inconclusive | NLuc saturating inconclusive | NLuc Km ctr inconclusive | FLuc counter inactive | S16 F2sN tox cnf inconclusive | PMP22 txn cnf 14µM | PMP22 prot conf 1.6µM
CC(C)Sc1ncc(Cl)c(C(=O)Nc2nnc(C(C)C)s2)n1	none
Cc1ccc(-c2csc(-c3cc4c([nH]c3=O)CC(c3ccccc3)CC4=O)n2)cc1 (stereo unspecified)	PMP22 txn 6.3µM, pS6 MEF inh inconclusive | NLuc saturating inactive | NLuc Km ctr inactive | FLuc counter inactive | S16 F2sN tox cnf inconclusive | PMP22 txn cnf inactive
O=C(C=Cc1ccc(/C=C/C(=O)Nc2ccc(C3=NCCN3)cc2)cc1)Nc1ccc(C2=NCCN2)cc1	none (no result: p53null 32C tox, PMP22 txn, p53null 39C tox, S16 F2sN tox, pS6 MEF inh)
N#Cc1ccc(Oc2ccc3c(c2)COB3O)cc1	none (no result: p53null 32C tox, PMP22 txn, p53null 39C tox, S16 F2sN tox, pS6 MEF inh)
